Data on 32 molecules can be found in the supplement of paper PMC12632987.

In this assay the target is UCHL1, P09936. The assay is described as follows: median log2 fold change of GCK-ALFA target abundance (FLAG IP / Myc IP barcode read proportion) (log2 ratio); each designed protein is fused to an ALFA-tag nanobody in HEK293 cells to bring the named protein to FLAG-tagged glucokinase (GCK); Myc marks an untargeted standard; higher = target protein stabilised (more abundant). Particulars: target protein: 3xFLAG-MCP-GCK-ALFA reporter; HEK293 landing pad (RPLP). In outline: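 Binders fused to an ALFA nanobody were recombined as a library into HEK293 landing-pad cells, which were induced with 2 μg mL^−1 doxycycline and then transfected to express a FLAG-tagged target and a Myc-tagged standard. After 48 h, circular RNA barcodes recovered by anti-FLAG and anti-Myc immunoprecipitation of lysates were reverse transcribed, amplified and sequenced. Each binder's target abundance is the median log2 ratio of FLAG to Myc barcode read proportions, from barcodes present at ≥10^−7 in both replicates, binders carrying ≥3 barcodes per replicate, a 10^−6 pseudocount and pooled replicates.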
UCHL1, P09936, sequence (P09936 whole entry, looked up, the tested form may be a part): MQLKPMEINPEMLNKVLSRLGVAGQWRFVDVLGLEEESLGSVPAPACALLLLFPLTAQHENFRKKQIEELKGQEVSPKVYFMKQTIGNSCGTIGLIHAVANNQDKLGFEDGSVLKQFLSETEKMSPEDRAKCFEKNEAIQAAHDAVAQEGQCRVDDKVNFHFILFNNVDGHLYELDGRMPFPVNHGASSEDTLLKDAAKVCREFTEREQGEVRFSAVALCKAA

B1: uchl1_2_7554 (protein)
chain: ETKFVGVLVEIESVNPETGKEYKSRRTLIGTASAIEKLAEEVLELVRTFKEKTKAPVKVKVTVYVSDEETAKKAEKEFKKLEEELKKEGVEVEVEVIVVK
As to B1, the “median log2 fold change” value was -0.73.

B2: uchl1_2_7545 (protein)
chain: KTKFVGVLVTLRSYDPETGREYVSRRTLIGTEEAVEAMAEEIAELIRRFHDRTGVPVDVDVTIYSSSKEVAEELKKKLEEEVKKLKAEGIDVTLTVTLKV
B2: the “median log2 fold change” value worked out at 0.0138.

B3: uchl1_2_7553 (protein)
chain: KTKFVGVLVTIRAVNPETGKEYRSRRTLIGTADAIEALAEEVYELVLRFKEATGAPVEVDVRVYVSDEETAERAREAFKKLEERLKAEGVKARVEVTVVK
Consider B3, for which the “median log2 fold change” value was -0.615.

B4: uchl1_2_7549 (protein)
chain: EPQFVGVLVTVTSTNPETGKVYKSRRNFIGTADAIPALFKEVLEYVLTFKEANGGKTKVKLEIVVSTKEVAEKAKKEAEKLKKELAKEGIEAEVKITVVE
Take B4: the “median log2 fold change” value is -0.1.

B5: uchl1_2_7570 (protein)
chain: KTVFVGVLVTLTSKDAKTGKTYKSRRTYIFTESSIEALAKEIKEDALAFQKDVGVPVTVDIKIYSTKEEVVKKTKAVLEKMAEELAKEGIKVNITGTVVK
Consider B5, for which the “median log2 fold change” value was -0.683.

B6: uchl1_2_7543 (protein)
chain: KPVFVGVLLELEARDEATGRVYRARRTLIGTEDGIEAMAEEVRRLVREFWEATGVPVRARVTIVSTREEVAERLRRALEAAHEELRAEGIDVTLEITVRV
In the case of B6, the “median log2 fold change” value stood at 0.327.

B7: uchl1_2_7548 (protein)
chain: KAEFVGALVTITSTNPETGEVRVARRTLIGLASDIDALMEEIERLVLDFQADTGGATRVRIRIVVSSEEVAERARAAAEEMKARLAAEGIEVEVEIEVVE
As to B7, the “median log2 fold change” value is -0.489.

B8: uchl1_2_7540 (protein)
chain: KSVFVGVLVTLRSYDEATGKEYVSRRTLIGTEDSIEALAEEVAELIRAFYEQTGVPVQADVTIVSSSREVAERLAEALRAREAELRAEGVDVTLTITVRV
B8: the “median log2 fold change” value was -0.377.

B9: uchl1_2_7562 (protein)
chain: KPVFIGVLVTLTAEDKETGKTYRSRRTLIFTESAIEALAEEIKELALNFRDTVGVPVKVEIKVFSTDEAVVERTVAILEKMAEELAKEGIEVTITGEVVK
As to B9, the “median log2 fold change” value was -1.04.

B10: uchl1_2_7558 (protein)
chain: KSEFVGVKVTITAEDPETGKVYVAKRTFIGLASDIEKLVEEVKKLVLEFKADKKVPVKVKIEAVVSSEETAERLKKELEKMKKELAKEGIEVEITVKVVK
With B10, the “median log2 fold change” value was -0.285.

B11: uchl1_2_7565 (protein)
chain: ETIFIGVLVTLTSRDEATGKVYRSRRTLIFTESAIDALVEEIKEDALAFKAQTGVPVTVNIHIVSTNEEVVEKLKKKLEEMAKELAKEGITVNISYTVVK
For the molecule B11, the “median log2 fold change” value is -0.661.

B12: uchl1_2_7569 (protein)
chain: KTVFVGVKVTLEAYDEKTGKRYRSRHTLIFTEDSIEALAKEIKELALDFQKDVGVPVTVNIEVYSTDEAVVKKTMAVLEKMAKELAKEGIKVNITGTVVK
For B12, the “median log2 fold change” value is -1.14.

B13: uchl1_2_7546 (protein)
chain: KTQFVGALVKMEAYDEETGKTYKSTRTLIGTADAIEKMAEEIYELALNFKDTVGVPVKVKVDVVVASEETKKKAEAALKKMKEKLKKEGIEVEVKVTVVE
For B13, the “median log2 fold change” value is -1.13.

B14: uchl1_2_7560 (protein)
chain: KTQFVGVRVDITSLNPETGEVFRARRTLIGTEDSLEAMLEEVRRLVLDFKEQYGGETRVEIRITVSTEETGERAKRLAEELKEELEKEGIEVEVEVEVAK
Regarding B14, the “median log2 fold change” value was 0.0724.

B15: uchl1_2_7547 (protein)
chain: KTEFVGVLVTITSVNPETGETFVARRTLIGTASSIEAMAKEIKELALAFKADTKGDTTVDVEVVVSSKEVAEKAKKALEELKKELEAEGIKFNYKITVVE
As for B15, the “median log2 fold change” value is -0.0935.

B16: uchl1_2_7557 (protein)
chain: KSEFVGVLVTITARDEETGEVKVARRTFIGLAEDIEKLVEEIKKLVLEFKAQYNVPVEVDIKAVVSSEETAEKLKKELEKMKKELEKEGITVNIEVEVVE
As to B16, the “median log2 fold change” value was -0.214.

B17: uchl1_2_7556 (protein)
chain: KTVFVGVAIDLTSTNPETGEVFRSRRTLIGTASAIEAMAEEVRELILRFREETGGPVEVRILVVSSDEAVARRLVALLEAMAAELAAEGVTVTVTRRVLK
Regarding B17, the “median log2 fold change” value was -0.249.

B18: uchl1_2_7541 (protein)
chain: KTKFIGVLVTLTSYDAATGRTYRARRTLIGTESGIEAMAAEVAELVRTFHDATGQPVAVDVRIVSSDEAVAEALEAALKAAEAALKAEGVDVTLTITKDV
Take B18: the “median log2 fold change” value was -0.304.

B19: uchl1_2_7566 (protein)
chain: ETVFVGVKVTLTSYDEKTGKTYKSTRTLIFTESSIDAAVEEIRELALSFREQVGVPVKVEIHIVSTREEVLERLKEKLEEMAEELKEEGIEVEISGEVVK
For B19, the “median log2 fold change” value is -0.335.

B20: uchl1_2_7539 (protein)
chain: KTKFVGALVEITAKDEKTGKVYRSRRTLIGTESAIEAMAKEIKELVLNFKEETGVPVEVKVTVYAENKETAEKMKKELEKMAKELAKEGIKVEIEVKLVE
Consider B20, for which the “median log2 fold change” value was -0.811.

B21: uchl1_2_7555 (protein)
chain: ASQFVGVLVTITAKDEKTGKTYVSRRTLIGTAESIEKMVEEIKELVLRFKDITKAPVEVKIEVYVSTEETAERMEKELEKLKEELEKKGVKVEIEVHVVE
In the case of B21, the “median log2 fold change” value was -0.856.

B22: uchl1_2_7568 (protein)
chain: KTVFVGVKVTLTSENKETGKTYKSTHTLIFTESAIEKLVEEIERLALEFKDATGVPVKVDIEVYSTDEEVLKKLMKELKKMAERLKKEGIEVNITGTLVK
For B22, the “median log2 fold change” value was -0.4.

B23: uchl1_2_7538 (protein)
chain: KTRFVGVLVKITAKDEKTGKVYRARRTLIGTASGIPAMAEEVERLVLEFQERTGVPVRVEVHVYASDEETAELARREFERMAERLAEHGIEVTVTVTVVE
Turning to B23, the “median log2 fold change” value is -0.55.

B24: uchl1_2_7544 (protein)
chain: KTKFVGVKVTLTSYDEKTGKEYKSTHTLIGTEEAVEAMAKEIAELIRTFYDATGVPVKVDVTIYSSSEEVAEKLEKELKKEVEKLKKEGIDVTLTITKKV
On to B24, for which the “median log2 fold change” value is -0.358.

B25: uchl1_2_7564 (protein)
chain: KTIFIGVLVELIAEDEETGKVYRSRHTYIFTESAIDALVEQIKEDALAFKEQTGVPVRVRIHIVSTNEEVVKKLKEKLEEMAEELKKEGIEVEISYTVVK
In the case of B25, the “median log2 fold change” value was -0.635.

B26: uchl1_2_7550 (protein)
chain: EPRFVGVLVTVTSTNPETGEVFRSRRNFIGTADAVAAMMAEVEEYVLRFKEVNGGAVAVDLHVVVSTEEDAARARAEAAKLAARLAAEGITATVTVTVVE
Take B26: the “median log2 fold change” value is -0.0947.

B27: uchl1_2_7567 (protein)
chain: KPVFIGVKLTLTSKDEKTGKTYKSTHTLIFTESAIDKLVEEIERLALEFQKATGVPVTANIEVYSTDKEVLEKLMKKLKEMAKRLAKEGIKVNIEGKLVE
With B27, the “median log2 fold change” value was -0.668.

B28: uchl1_2_7551 (protein)
chain: KSVFVGVLVTIRATDAATGETLVSRRTLIGTESSIKKLAEEVKELVLEFKARTGGPVEVDITVYSSKEEVAKKAKEEFEKLKKELAAEGVTANVNVILSK
Turning to B28, the “median log2 fold change” value is -0.159.

B29: uchl1_2_7563 (protein)
chain: ETVFVGVLVTLTAENAETGETFRSRRTYIFTESAIDALVAEIERDALAFREQTGVPVTVDIHIVSTDEAVVRRLEAALRAMAERLAAHGITVNISSTVVR
As to B29, the “median log2 fold change” value is -0.142.

B30: uchl1_2_7542 (protein)
chain: KPKFIGLKVTLTSYDEKTGKTYKATRTLIGTESGIEAMAKEVGELVRTFYDATGVPVKVDVTIVSSDEEVAKKLEEALRKMEEELKKEGVPVELNIKKEV
As for B30, the “median log2 fold change” value was -0.0683.

B31: uchl1_2_7552 (protein)
chain: KTQFVGVLVTITSTNPETGEVKTVRKTLIGTEEGIEAMAKEILEMALEFKEQTKGPVEVKVEVVVSTEETAKKMEEELKKLEEELKKEGIKVEVEVKVVK
On to B31, for which the “median log2 fold change” value stood at 0.325.

B32: uchl1_2_7559 (protein)
chain: KTKFVGVLVKVEAVDEKTGKVKKARRTFIGTEENIEKLVEEIEKYVLEFQKEHGKDVKVKIHGVVSDEETAEKLKKKLEEMKKRLEKEGIKVEIEVTVAK
With B32, the “median log2 fold change” value is -0.255.
